In PubChem BioAssay AID463173 (ICCB-Longwood Screening Facility, Harvard Medical School, 2010):
The campaign covered roughly 52,000 compounds. About 4,300 (8.3%) were called active. No stated cut-off is given here; in the data, active means survival mostly below about 52% (no sharp cut-off); inactive means mostly above about 56%. The full list was thinned out, with actives kept by preference.

System: DeltatarO mutant
Assay: growth inhibition of S. aureus wild type versus tarO mutant, primary screen, teichoic acid synthesis inhibitors, RN4220, OD600 (AID 463173)
Conditions: OD600, 18 h, hits give low values, screened at 18.75 µg/mL (by protocol)

Row | Compound | survival
1 | Cc1cccc(C)c1NC(=O)Nc1csc2c1CCCC2 | 78% (inactive)
2 | CCN1CCN(CCC(=O)Nc2ccc(OC)cc2)CC1 | 97% (inactive)
3 | CCc1ccc(Nc2ncnc3sc4c(c23)CCCC4)cc1 | 72% (inactive)
4 | CCOC(=O)N1CC=C2C(C#N)=C(N)C(C#N)(C#N)C(c3ccc(CC)cc3)C2C1 (stereo not drawn) | 88% (inactive)
5 | CCc1nnc(NC(=O)c2nc(S(=O)(=O)Cc3ccc(C)cc3)ncc2Cl)s1 | 42% (active)
6 | Cc1c(C(=O)O)oc2c1-c1nn(Cc3ccc(Cl)cc3)cc1CC2 | 89% (inactive)
7 | CC(=O)Nc1c(C)nn(-c2ccccc2)c1N1CCC(C(=O)NCc2ccc(Cl)cc2)CC1 | 72% (inactive)
8 | O=C(CS(=O)(=O)c1cccc2nsnc12)Nc1ccc(F)cc1F | 102% (inactive)
9 | CCOC(=O)c1nnn(C(CC)C(=O)Nc2c(C)cccc2C)c1C(=O)OCC (stereo not drawn) | 100% (inactive)
10 | Cc1cccc(Cc2c(C)nc3nc(SCc4ccccc4C)nn3c2C)c1 | 95% (inactive)
11 | COc1ccc(OC)c(NCc2cccn2-c2nnc(N3CCCCC3)s2)c1 | 93% (inactive)
12 | O=C(COC(=O)c1ccccc1Cl)Nc1nccs1 | 94% (inactive)
13 | COc1ccc(OC)c(C2C(C(=O)Nc3ccc(C)cc3C)=C(C)Nc3c(C(=O)Nc4ccc(F)cc4)cnn32)c1 (stereo not drawn) | 96% (inactive)
14 | Cc1cccc(NC(=O)c2cc(S(=O)(=O)N3CCCCCC3)cn2C)c1C | 67% (inactive)
15 | COc1ccc2c(CNC3CCC(C)CC3)c(C(=O)O)n(Cc3ccc(F)cc3)c2c1 (stereo not drawn) | 70% (inactive)
16 | CCCCCOC(=O)c1ccc(Nc2nc(C(=O)OCC)nc3ccccc23)cc1 | 60% (inactive)
17 | CCc1ccccc1NC(=O)CN1C(=O)C2CCCN2c2ccc(S(=O)(=O)N(CC)CC)cc21 (stereo not drawn) | 72% (inactive)
18 | COc1cc(O)ccc1-c1nc2ccc(Br)cn2c1Nc1ccccc1C | 46% (active)
19 | O=C(Cn1c(=O)c(C(F)(F)F)nc2ccccc21)Nc1cccc(Br)c1 | 99% (inactive)
20 | O=C(C1CCCCC1)N(Cc1cccnc1)c1nc2c(F)cc(F)cc2s1 | 88% (inactive)
21 | COc1cc(OC)c(NC(=O)c2cc(C)nc3c2c(C)nn3-c2ccc(C)cc2)cc1Cl | 103% (inactive)
22 | CC(C)COc1ccc(C(=O)NCC2OCCc3ccccc32)cc1 (stereo not drawn) | 51% (inactive)

Row | Compound | survival
23 | COc1ccc(C(CNC(=O)COc2ccc(Cl)c(C)c2)N2CCOCC2)cc1 (stereo not drawn) | 63% (inactive)
24 | Cc1cccc(C(=O)Nc2nnc(S(=O)(=O)N3CCC(C)CC3)s2)c1 | 35% (active)
25 | CCOC(=O)c1ccc(NC(=O)c2cn(-c3ccccc3)nc2-c2ccc(C)cc2)cc1 | 57% (inactive)
26 | CCCCc1ccc(NC(=O)C2(C)Cc3ccccc3C(=O)O2)cc1 (stereo not drawn) | 75% (inactive)
27 | Cc1cc(C)cc(NC(=O)C2CCC(CNS(=O)(=O)c3ccc4c(c3)C(C)(C)C(=O)N4C)CC2)c1 (stereo not drawn) | 102% (inactive)
28 | CC(=O)c1ccc(Nc2nc3ccccc3nc2-n2nc(C)cc2C)cc1 | 44% (active)
29 | O=C(NCc1ccc2c(c1)CCN2C(=O)c1ccc(F)cc1)c1c(F)cccc1F | 85% (inactive)
30 | N#Cc1nc(-c2ccc(COc3ccccc3)o2)oc1NCc1ccccc1 | 70% (inactive)
31 | CCCCCOc1ccc(NC(=O)Cc2csc(C)n2)cc1 | 44% (inactive)
32 | CC(Sc1nc(NC(C)(C)C)nc(N(C)C)n1)C(=O)Nc1ccccc1 (stereo not drawn) | 68% (inactive)
33 | O=C(CN1C(=O)C2(SCC(=O)N2c2cccc(Cl)c2)c2ccccc21)NCCc1ccccc1 (stereo not drawn) | 104% (inactive)
34 | Cc1ccn2c(Nc3ccccc3C)c(-c3cccnc3)nc2c1 | 81% (inactive)
35 | CCc1cccc(NC(=O)C2CCCN2S(=O)(=O)c2ccc3nc(-c4ccccc4)[nH]c3c2)c1 (stereo not drawn) | 35% (active)
36 | COc1ccc(OC)c(S(=O)(=O)NCC(c2ccco2)S(=O)(=O)c2ccccc2)c1 (stereo not drawn) | 94% (inactive)
37 | CCC(Sc1nnc(C)n2c1cc1occc12)C(=O)Nc1ccccc1OC (stereo not drawn) | 77% (inactive)
38 | CCCCC(CC)CNC(=O)c1ccc(Cn2c(=O)[nH]c3cc(OC)c(OC)cc3c2=O)cc1 (stereo not drawn) | 72% (inactive)
39 | COC(=O)c1ccc(NC(=O)NC(C)c2c(-n3cccc3)sc(C)c2C)cc1 (stereo not drawn) | 52% (inactive)
40 | Cc1ccc2nc(-c3cccc(NC(=O)c4cccc5c(Cl)cccc45)c3)oc2c1 | 110% (inactive)
41 | COc1ccc(-n2ccnc(NCc3ccccc3OC)c2=O)cc1 | 89% (inactive)
42 | CC1CCC(NC(=O)CN2CCC(n3nnc4ccccc43)CC2)CC1 (stereo not drawn) | 76% (inactive)
43 | Cn1c(=O)n(C)c2cc(/C=N/NC(N)=S)ccc21 | 98% (inactive)
44 | CCc1ccc(-c2[nH]c3c(c2-c2sc(C)c(C(=O)OC)c2O)c(=O)[nH]c(=O)n3C)cc1 | 23% (active)

Row | Compound | survival
45 | O=C(O)CCC(=O)Nc1sc2c(c1C(=O)Nc1ccccc1)CCCCC2 | 92% (inactive)
46 | CCCc1cc(=O)[nH]c(Nc2cccc(Cl)c2Cl)n1 | 68% (inactive)
47 | CC(C)C1C(=O)Nc2ccc(S(=O)(=O)NCc3ccc(Cl)cc3)cc21 (stereo not drawn) | 52% (active)
48 | Cc1c(-c2nc(-c3ccccc3)no2)nnn1-c1cccc(C(F)(F)F)c1 | 80% (inactive)
49 | Cc1cn(C)c(CC(=O)NCc2ccc(Cl)cc2)c1C(=O)O | 102% (inactive)
50 | O=C(CCCn1c(=O)c2sccc2n(Cc2cccc(Cl)c2)c1=O)NCc1ccc2c(c1)OCO2 | 64% (inactive)
51 | Cc1cc(-c2ccc(S(=O)(=O)Nc3cccc(Cl)c3C)cc2)on1 | 94% (inactive)
52 | Cc1ccc2[nH]c(=O)c(CN(CC3COCCO3)C(=O)Nc3ccccc3F)cc2c1 (stereo not drawn) | 96% (inactive)
53 | Cc1c(Cl)cccc1NC(=O)C(=O)NCCc1csc(-c2cccc(F)c2)n1 | 76% (inactive)
54 | CC(C)c1ccc(S(=O)(=O)c2nnn3c2nc(NC2CCCC2)c2sccc23)cc1 | 65% (inactive)
55 | COc1ccccc1CNC(=O)c1ccc(Cn2c(SCc3ccccc3)nc3cccnc32)cc1 | 37% (active)
56 | O=c1c2ccccc2nc2sc(Nc3cccc(C(F)(F)F)c3)nn12 | 86% (inactive)
57 | Cc1ccc(C)c(-c2nn(CC(=O)Nc3cc(F)ccc3F)c(=O)c3c2CCCC3)c1 | 41% (active)
58 | CC(CNC(=O)c1csc2c1CCCCC2)c1ccccc1 (stereo not drawn) | -1% (active)
59 | CCC(=O)OC1=C(C(C)=O)N(Cc2ccccc2)S(=O)(=O)c2ccccc21 | 62% (inactive)
60 | CCN1CCN(c2cc(C)c3cc(NC(=O)/C=C/c4ccc(C)cc4)ccc3n2)CC1 | 52% (inactive)
61 | CCOc1ccc(CCNC(=O)CN2C(=O)COc3ccc(S(=O)(=O)N4CCCC4)cc32)cc1 | 69% (inactive)
62 | COc1cc(N(C(=O)Cn2nnc3ccccc32)C(C(=O)NCC2CCCO2)c2ccc(F)cc2)ccc1-n1cnnn1 (stereo not drawn) | 105% (inactive)
63 | COc1ccccc1C(=O)Nc1c(C(=O)NC(C)(C)C)oc2ccccc12 | 99% (inactive)
64 | Cc1cc(SCC(=O)Nc2ccc(Cl)cc2)nc2ccccc12 | 65% (inactive)
65 | Cc1ccc(-n2ccn(CC(=O)c3ccc(F)cc3)c(=O)c2=O)cc1C | 69% (inactive)
66 | Cc1ccc(OCC(=O)Nc2ccc(OCc3cc(=O)n4cccc(C)c4n3)cc2)cc1C | -5% (active)

Row | Compound | survival
67 | CCC1CN(C(=O)Nc2cccc3c2CCCC3)c2cc(Cl)ccc2O1 (stereo not drawn) | 44% (active)
68 | Cc1ccnc(NCc2cccc3ccccc23)c1 | 93% (inactive)
69 | CC(C)(C)c1ccc(C(=O)N2CCN(CCc3ccccn3)CC2)cc1 | 45% (inactive)
70 | Cc1ccc2nc(-c3c[nH]c4ccccc34)c(Nc3ccccc3C)n2c1 | 96% (inactive)
71 | COc1ccc(-n2nc(C(=O)Nc3cccc(C(F)(F)F)c3)c3c4ccccc4n(C)c3c2=O)cc1 | 78% (inactive)
72 | Cc1ccc(C2c3c(-c4cc(C)ccc4O)n[nH]c3C(=O)N2Cc2ccco2)cc1 (stereo not drawn) | 1% (active)
73 | CC(=O)ONC(=Nc1ccccc1C)c1nonc1N | 101% (inactive)
74 | Cc1cccc(C)c1NC(=O)c1nc(S(C)(=O)=O)ncc1N(Cc1ccc(F)cc1)Cc1ccco1 | 46% (inactive)
75 | O=C(CNCc1ccco1)Nc1cccc(OC(F)(F)F)c1 | 99% (inactive)
76 | O=C(CCCn1c(=O)c2cccn2c2ccccc21)NCc1ccccc1Br | 43% (active)
77 | O=C(c1cc2c(Cl)nc3ccccc3c2s1)N1CCCCC1 | 46% (active)
78 | CCOc1ccccc1CNC(=O)c1ccc(Cn2c(SCc3ccccc3)nc3cccnc32)cc1 | 74% (inactive)
79 | COc1ccc(CNC(=O)c2c3c(nc4ccccc24)C(=O)N(C2CCCCC2)C3)cc1 | 83% (inactive)
80 | CC1CN(C(=O)CCC(=O)NCc2ccc(F)cc2)c2cc(Cl)ccc2O1 (stereo not drawn) | 80% (inactive)
81 | CCOc1ccc(CCNC(=O)c2ccc3nc(CC)c(CC)nc3c2)cc1 | 91% (inactive)
82 | Cc1ccc(C)c(S(=O)(=O)c2nnn3c2nc(N2CCCCC2)c2sccc23)c1 | 60% (inactive)
83 | CCc1cccc(NC(=O)c2nnn(Cc3ccc(SC)cc3)c2N)c1 | 59% (inactive)
84 | COc1ccccc1NC(=O)CN1C(=O)C(c2ccc(F)cc2)=NC12CCCCC2 | 72% (inactive)
85 | CC1(C)CC(NC(=O)CCCC(=O)O)CC(C)(C)N1 | 81% (inactive)
86 | CC1(N2CCOCC2)CC(=O)N(c2ccccc2)O1 (stereo not drawn) | 62% (active)
87 | Cc1ccc(CCNC(=O)c2ccc3c(c2)nc2n3CCOC2)cc1 | 86% (inactive)
88 | COc1ccc(-c2cc(C(N)=O)on2)c(OC)c1 | 99% (inactive)
